Measured values taken from PubChem BioAssay AID624040 (The Scripps Research Institute Molecular Screening Center, 2012).
Hit rate of the full screen: of about 360,000 compounds, about 2,100 (0.58%) were called active.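 The calls were made as follows: active = inhibition above a per-plate cutoff, the mean of that plate's test compounds plus 3 SD (cut at about 27% in these data); inactive = the rest.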 What follows is part of a selection rich in actives, with near analogues and random picks from the rest.

molecular target: Muscarinic acetylcholine receptor M5 (Homo sapiens) (UniProt P08912); experiment: CHRM5 blockers of acetylcholine calcium response – CHO cells, Fluo-8 calcium fluorescence, primary screen (AID 624040); settings: CHO-hM5 cells, ACh EC80, at 3 µM, hits give high values;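 also: 0% = acetylcholine EC80 with DMSO and 100% = DMSO without agonist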
Sequence (P08912 whole entry, looked up): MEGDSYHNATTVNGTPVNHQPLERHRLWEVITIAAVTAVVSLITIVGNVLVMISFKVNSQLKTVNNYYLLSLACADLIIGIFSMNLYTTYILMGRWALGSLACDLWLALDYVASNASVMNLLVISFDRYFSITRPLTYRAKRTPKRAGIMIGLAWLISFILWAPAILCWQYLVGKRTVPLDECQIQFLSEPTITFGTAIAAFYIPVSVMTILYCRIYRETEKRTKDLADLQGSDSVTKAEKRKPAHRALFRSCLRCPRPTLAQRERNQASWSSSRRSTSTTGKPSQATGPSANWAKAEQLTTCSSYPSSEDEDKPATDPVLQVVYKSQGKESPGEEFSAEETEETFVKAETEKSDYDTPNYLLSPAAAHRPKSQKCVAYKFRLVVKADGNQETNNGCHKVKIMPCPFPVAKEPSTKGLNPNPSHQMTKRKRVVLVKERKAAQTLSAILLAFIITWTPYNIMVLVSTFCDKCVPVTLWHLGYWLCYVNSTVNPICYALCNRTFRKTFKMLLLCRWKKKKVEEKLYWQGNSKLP

inhibition, inactive:
CC(C)(C)C(=O)/C(C#N)=C/c1ccc(O)cc1 4.34%
Nc1nnc(SCC(=O)NC2CCCc3ccccc32)s1 (centres undefined) 2.63%
C[C@H](CO)N1C[C@H](C)[C@@H](CN(C)S(=O)(=O)c2ccc(F)cc2)OCc2cnnn2CCCC1=O -6.37%
COC(=O)[C@]12CCCCC=C1N(CCC1=CCCCC1)C(=O)[C@H](CC(=O)N1CCSCC1)C2 1.29%
COc1ccc(-c2cc3nc(C)c(CCC(=O)NC(C)CCc4ccco4)c(C)n3n2)c(OC)c1 (centres undefined) -13.5%
CC1(C(=O)Nc2ccccc2Br)CCN1C(=O)CC1CC1 (centres undefined) 4.22%
CC(=O)Oc1ccc(C(=O)Nc2nccs2)cc1 -0.3%
CC(=O)Nc1cccc(-c2ccnc3c2CC(C)(C(=O)NCc2ccccc2)O3)c1 (centres undefined) -11.6%
Cc1ccc(S(=O)(=O)N2CCOCC2)cc1C(=O)OC1CCCCC1=O (centres undefined) 5.95%
N#C/C(=C\c1ccc(N2CCOCC2)o1)C(=O)N1CCOCC1 0.08%
CCN(C(=O)CSc1nc2ccccc2n1CC)C1CCS(=O)(=O)C1 (centres undefined) -0.58%
CCn1c(N)c(Br)c(=O)[nH]c1=O -11.1%
CCCC(=O)N1CCC1(C)C(=O)Nc1ccc(-n2cncn2)cc1 (centres undefined) -3.91%
Cc1ccc(NC2=C(Cl)C(=O)OC2OC(=O)c2ccccc2C)cc1 (centres undefined) 5.07%
Cc1cc2cc(CNC(=O)c3ccc(S(=O)(=O)N4CCOCC4)cc3)ccc2[nH]1 13.1%
O=C1NC[C@@H](Cc2ccc(O)cc2)N(CCc2cccc(F)c2)C1=O 10.1%
O=S(=O)(NCCCc1ccccc1)c1ccc(Br)cc1 6.97%
CSCCC(NS(=O)(=O)c1ccc(C)cc1)C(=O)NCCc1c[nH]c2ccccc12 (centres undefined) 2.39%
O=C(Nc1ccc(S(=O)(=O)NCC2CCCO2)cc1)c1ccc(F)cc1 (centres undefined) 1.2%
Cc1ccc(CNC(=O)CCNS(=O)(=O)c2ccc(Br)s2)cc1 -7.85%
CSc1ncc(C(=O)Nc2ccc(C)cc2C)c(C)n1 0.26%
COc1cccc(OC)c1C(=O)Nc1c(C(=O)N2CCN(c3ccccn3)CC2)oc2ccccc12 9.59%
Cc1ccc(C(=O)Nc2c(-c3ccccc3)[nH][nH]c2=O)cc1 -12.3%
CC1=C(C(=O)N2CCOCC2)CC(CC(=O)NCc2ccco2)C(=O)N1Cc1ccc(F)cc1 (centres undefined) -4.73%
Cc1ccc(S(=O)(=O)N2CCC(C(=O)N3CCCCCCC3)CC2)cc1 1.57%
CCc1ccc(CNC(=O)C2CCN(c3nnc(C)c4c(C)n(-c5ccc(C)cc5)nc34)CC2)cc1 0.33%
Cc1ccc(C23CC4CC(CC(C(=O)NCC(=O)O)(C4)C2)C3)cc1 6.84%
COc1ccc(OCCNS(=O)(=O)Cc2ccccc2)cc1 4.63%
CCN1C(=O)CS/C1=N\c1nccs1 -0.1%
CC/C(=C\c1ccc(Cl)cc1)c1ccncc1 4.13%
CC(C)(C)C(=O)c1c(N)[nH]c(C(=O)c2ccccc2)c1-c1ccc(F)cc1 -1.9%
CC(C)(C)NC(=O)NC(=O)COC(=O)CCC1CCCCC1 -5.64%
COc1cc(NC(=O)c2ccccc2NS(=O)(=O)c2ccc(Cl)s2)cc(OC)c1 14.3%
Cc1cc(C)c(OCC(=O)N(Cc2cccs2)C2CCS(=O)(=O)C2)c(C)c1 (centres undefined) 5.07%
COc1cc(C)nc(N2CCCC(C(=O)NCC(C)C)C2)n1 (centres undefined) -3.29%
Cc1ccc(S(=O)(=O)NCCC(=O)NC2CCN(Cc3ccccc3)CC2)cc1 6.57%
COc1cccc(COC(=O)C2CCN(S(=O)(=O)c3ccc(Cl)cc3)CC2)c1OC 10.6%
CC(C)c1ccc(NC(=O)COC(=O)c2ccc(CN3CCCC3=O)cc2)cc1 11.4%
CN(C)C(CNC(=O)c1cccc(S(=O)(=O)Nc2ccc(Br)cc2)c1)c1ccco1 (centres undefined) 4.75%
N#Cc1ccc(OCCN2C(=O)NC3(CCSC3)C2=O)cc1 (centres undefined) -5.81%
Cc1cccc(-n2c(Cc3cc(=O)[nH]c(=O)[nH]3)nnc2SC(C)C)c1 -3.22%
O=C(O)C(c1cccs1)C1(O)CCCCC1 (centres undefined) 9.55%
CCN1CCN(C(=O)Cn2nc(C)n3c(cc4c(OC)cccc43)c2=O)CC1 2.41%
COc1ccc(C)cc1NC(=O)C(OC(=O)c1cccc(S(=O)(=O)N(C)c2ccccc2)c1)c1ccccc1 (centres undefined) -1.67%
CCN1CCN(C(=O)/C=C\C(=O)O)CC1 2.54%
CN(CC(=O)Nc1cccc(F)c1)C(=O)C1=COCCO1 11.4%
CC(=O)NC(CC(=O)Nc1nccs1)c1ccccc1 (centres undefined) -3.08%
CC(=O)N1CC(C)c2scc(C)[n+]2-c2ccccc21 (centres undefined) -1.76%
CCOc1ccc(CN(Cc2ccco2)S(=O)(=O)c2ccc(-n3cnnn3)c(OC)c2)cc1 4.28%
N#Cc1ccc(COC(=O)Cn2nnc(-c3ccccc3)n2)cc1 1.41%
COc1cccc(-c2ccc(C#N)c(SCC(=O)NCCc3ccc(Cl)cc3)n2)c1 -0.91%
CC(C)C(=O)Nc1ccc2c3c(cccc13)CC2 -8.88%
O=C1NC[C@H](Cc2ccc(O)cc2)N(C[C@@H]2CCCN2C[C@H](Cc2ccccc2)N2C[C@H](Cc3ccccc3)N(CC3CCCCC3)C(=O)C2=O)C1=O -4.87%
Cc1ccc(NC(=O)c2ccc(Oc3ncccn3)cc2)cc1 9.93%
CCCCCc1c(-c2cccc(Br)c2)ncn1CCc1ccccc1OC -1.26%
C=CCSc1nsc(NC(=O)Nc2cccc(C(C)=O)c2)n1 21.8%
COc1ccc(-c2[nH]ncc2CN(C)Cc2cccnc2)c(F)c1 -5.23%
COc1ccc(S(=O)(=O)N2CCCC(C(=O)N3CCN(C)CC3)C2)cc1C (centres undefined) 10.1%
CCOc1ccc(OCc2ccc(C(=O)N(C)c3ccccc3)o2)cc1 8.29%
O=C(C1CC1)N1N=C2CCCCC2C1(O)C(F)(F)F (centres undefined) 13.2%
CCCN(CCc1ccccc1)C1CCc2c(O)cccc2C1 (centres undefined) 2.43%
NC1=NC(=O)S/C1=C\c1ccc(O)cc1 -0.48%
COc1ccc(NC(=O)CC2C(=O)NC3CCCCC3N2C(=O)c2ccc(F)cc2)cc1 (centres undefined) 23.2%
CCOc1ccc(-n2c(SCC(=O)NC3CCS(=O)(=O)C3)nnc2-c2cccnc2)cc1 (centres undefined) 0.02%
COc1ccc(CN(C)C(=O)Cc2c[nH]c3ccccc23)c(OC)c1OC 1.21%
O=C(Nc1ccc(Cl)cn1)c1cnn2cccnc12 -6.64%
O=C(O)c1n[nH]nc1-c1ccccc1 -3.66%
C[C@@H]1CC[C@@]2(OC1)O[C@H]1C[C@H]3[C@@H]4CC=C5C[C@@H](O)[C@H](O)C[C@]5(C)C4CC[C@]3(C)[C@H]1[C@@H]2C (some centres undefined) -3.19%
CSCCC(NC(=O)COc1ccccc1)C(=O)Nc1ccc(C)cc1 (centres undefined) 0.42%
CCCCCC1CCC(c2nnc(SCC(C)=O)o2)CC1 (centres undefined) -0.26%
COc1c(O)ccc2c1CN1CCc3cc4c(cc3C1C2)OCO4 (centres undefined) 4.81%
CCOc1ccc(C(C)=O)cc1CSc1nnc(-c2ccncc2)n1CCOC 12%
CCC(C)(C)NC(=O)CN(C(=O)CCC(=O)Nc1cc(C)ccn1)c1ccc2c(c1)OCCO2 -0.46%
CCOC(=O)c1ccc(N/C(=N/S(=O)(=O)c2ccccc2)c2ccccc2)cc1 -3.7%
CC(=O)OCCC(C)C 6.5%
Cc1ccc(C(=O)N2CC(=O)Nc3ccc(F)cc3C2c2ccc(F)cc2)cc1 (centres undefined) 11.2%

inhibition, active:
O=C(Oc1ccc(-c2nnco2)cc1)c1ccc(F)c(S(=O)(=O)N2CCOCC2)c1 27.2%
CN(C)CCOC(=O)C(c1ccccc1)C1(O)CCCC1 (centres undefined) 98.1%
C=CCC1(CC=C)CCCN1C(=O)c1cc(COc2ccc(-n3cncn3)cc2)on1 41.9%
Nc1nnc(SCC(=O)Nc2ccc3nc(SCC(=O)Nc4ccccc4)sc3c2)s1 43.5%
CN(CC#CCC(c1ccccc1)c1ccccc1)C(C)(C)C 56.4%
Cc1ccc(S(=O)(=O)n2oc(=O)c(C3CCCCC3)c2N)cc1 33.2%
CC(=O)OC(C)C[N+](C)(C)C (centres undefined) 95.7%
O=C(CNC1CCCCC1)NCC1(c2ccccc2)CCCC1 27.1%
COc1cc(OC)c2ccc(=O)oc2c1C(CCN1CCN(c2ccccc2)CC1)c1ccc2c(c1)OCO2 (centres undefined) 31.3%
COc1ccc2[nH]c(=O)c(CN(Cc3cccnc3)S(=O)(=O)c3ccccc3F)cc2c1 27.3%
CC(C)CC(=O)NC(=S)NNC(=O)c1cccc([N+](=O)[O-])c1 32.7%
COc1ccc(S(=O)(=O)NCCCCOc2ccc(Cl)cc2)cc1 32.2%
CCCCC(=O)NNC(=S)NC(=O)C(c1ccccc1)c1ccccc1 28.1%
CCN(CC)CCCC(C)n1c2nc(=O)[nH]c(=O)c-2nc2cc(Cl)ccc21 (centres undefined) 41.2%
CN(Cc1cn(Cc2ccc(C(F)(F)F)cc2)nn1)C1CN(Cc2cn(Cc3ccc(C(F)(F)F)cc3)nn2)S(=O)(=O)C1 (centres undefined) 28.6%
COc1ccc(-c2cc(C(=O)N(C)Cc3ccc(OC)c(OC)c3OC)c3ccccc3n2)cc1OC 29.8%
COc1ccccc1C(CNC(=O)c1cccc(NS(=O)(=O)c2ccc(Br)cc2)c1)N(C)C (centres undefined) 93.8%
CSc1nsc(NC(=O)Nc2ccccc2)n1 31.1%
